Source: PubChem (several laboratories)
CYP2C19 inh – human CYP2C19 inhibition; P33261; CYP2C19 Supersomes, luciferin-H EGE luminescence, 30 min; inhibition, % at 5 µM; 21% of 96,000 active;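 active means CYP2C19 inhibition above a set limit at 5 µM in the primary screen, cut at about 50% in these data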;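 further: plate controls were negative control wells for no effect and 2.5 mM tranylcypromine positive control for full effect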
PostGolgi ctrl – growth of the yeast control strain, post-Golgi counter-screen | AID 738 | inhibition, % at 10 µM | efflux-deficient yeast background strain, growth absorbance A615, 16 h | 5% of 98,000 active
PostGolgi yeast – growth inhibition of a yeast mutant, post-Golgi transport screen; 0.9% of 98,000 active; inhibition, % at 10 µM; post-Golgi transport phenotypic cell assay;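 further: yeast cells grown in 1536-well plates; yeast grown about 18 h at 30C before absorbance read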
CYP2C9 inh – inhibitors of human CYP2C9 | P11712 | CYP2C9 Supersomes, luciferin-H conversion, luminescence | inhibition, % at 5 µM | 20% of 96,000 active;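 active means blocking of liver enzyme CYP2C9 beyond about 50% at 5 µM, limit read from the data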
Target sequence (P11712 whole entry, looked up): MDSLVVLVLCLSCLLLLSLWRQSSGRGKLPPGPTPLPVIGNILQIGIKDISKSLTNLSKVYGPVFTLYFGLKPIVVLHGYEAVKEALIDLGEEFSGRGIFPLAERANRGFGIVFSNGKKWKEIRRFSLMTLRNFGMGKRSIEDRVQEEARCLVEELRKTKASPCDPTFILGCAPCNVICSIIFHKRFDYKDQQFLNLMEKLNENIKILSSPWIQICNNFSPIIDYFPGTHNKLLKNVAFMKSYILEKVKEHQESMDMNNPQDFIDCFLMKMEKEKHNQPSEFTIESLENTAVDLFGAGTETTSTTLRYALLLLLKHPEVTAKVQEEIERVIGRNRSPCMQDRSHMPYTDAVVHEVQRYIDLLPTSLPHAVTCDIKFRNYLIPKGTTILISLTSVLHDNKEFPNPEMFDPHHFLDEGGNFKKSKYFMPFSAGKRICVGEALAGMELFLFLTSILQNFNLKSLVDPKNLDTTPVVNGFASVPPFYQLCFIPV
CYP2C19 activ – cytochrome P450 2C19 (human) activation | P33261 | recombinant CYP2C19, luciferin-H EGE luminescence; active compounds read high; 0 = fully inhibited enzyme, 1 = untreated enzyme | activation factor at 5 µM | 96,000 tested, under 10 active;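 active means activation factor of at least 2 at 5 µM in the primary screen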;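 further: 0 = wells with 2.5 mM tranylcypromine and 1 = vehicle-only wells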
CYP2C9 act – activators of human CYP2C9; recombinant CYP2C9, luciferin-H conversion, luminescence; active compounds read high; factor 1 = untreated enzyme, 0 = blocked; activation factor at 5 µM; 1.4% of 96,000 active;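 active means activation factor of 2 or more for CYP2C9 at a 5 µM dose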;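 further: 0 = sulfaphenazole-blocked wells and 1 = vehicle-only wells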
Starred values were filed as active, the others as inactive; . = no result shown. Sampled rows, rich in hits. Any-hit rate of the full collection: about 32%. Unless noted, no stated cut-off is given here; in the data, active means inhibition above about 30%; inactive means the rest.

SMILES	CYP2C19 inh	PostGolgi ctrl	PostGolgi yeast	CYP2C9 inh	CYP2C19 activ	CYP2C9 act
O=C(NCc1ccc2c(c1)OCO2)c1ccc(NS(=O)(=O)c2ccc3c(c2)OCCO3)cc1	.	6	4	.	.	.
Cc1nn(C(C)c2nc(-c3ccccc3)no2)c(C)c1[N+](=O)[O-] (configuration not stated)	37	-2	-5	39	0.6	0.6
Cc1ccc(Nc2ncc3c(n2)CC(c2ccco2)CC3=O)c(C)c1 (configuration not stated)	34	25	8	67*	0.7	0.3
O=C(O)CCNC(=O)c1ccc(Br)o1	-10	7	-1	-8	1.1	1.1
COC(=O)C1=C(O)/C(=C\c2ccc(CNC(=O)C(=O)Nc3ccc(C)c(C)c3)o2)N=C1C	50*	5	4	80*	0.5	0.2
CCN(CC)S(=O)(=O)c1cc(C(=O)OCC(=O)c2ccc3c(c2)NC(=O)CO3)ccc1Cl	11	-3	3	4	0.9	1
Cc1nnc2n(Cc3ccccc3)c(=O)c3c4c(sc3n12)CN(Cc1ccccc1)CC4	6	.	.	8	0.9	0.9
CCNc1[nH]c(=O)n(C)c(=O)c1N=O	-16	3	1	-8	1.2	1.1
COc1ccc(/C=C\C(=O)c2c(O)ccc3c(C)cc(=O)oc23)cc1OC	68*	28	-3	-20	0.3	1.2
Cc1cc(C)cc(NC(=O)c2ccc(CSc3nnc(C)s3)cc2)c1	36	-4	-4	-98	0.6	2*
CCOC(=O)C1CCN(Cc2oc(CO)cc(=O)c2O)CC1	14	-7	8	5	0.9	1
Cc1ccc(C(=O)c2nocc2C(=O)c2cccs2)cc1	62*	16	-12	69*	0.4	0.3
CCOC(=O)CCN(Cc1sccc1C)S(=O)(=O)c1ccc(F)cc1	85*	-7	-3	66*	0.1	0.3
COC(=O)C1=C(N)c2c(F)cccc2C1(C#N)c1ccc(F)cc1 (configuration not stated)	66*	24	3	37	0.3	0.6
COc1ccc(OC)c(NC(=O)Cn2cc(C#N)c3ccccc32)c1	85*	11	2	80*	0.2	0.2
CCC1(CC)C(=O)N(C)C(=O)NC1=Nc1ccc(OC)cc1	-2	-2	-1	2	1	1
CC1=CCC2C(=O)N(c3ccc(C(=O)N4CCCCCC4)cc3)C(=O)C2C1 (configuration not stated)	-4	-3	-6	29	1	0.7
CCOc1ccccc1OCCCCCc1c(C)n[nH]c1C	77*	12	-6	19	0.2	0.8
C/C(Sc1nnc(Cc2ccccc2)o1)=C(/O)c1ccccc1	61*	3	0	68*	0.4	0.3
CCOc1ccc(C(=O)NC(=S)Nc2ccccn2)cc1[N+](=O)[O-]	.	-2	-1	.	.	.
O=C(Cn1c(=O)oc2cc(S(=O)(=O)N3CCCC3)ccc21)Nc1cccc(C(F)(F)F)c1	-5	-4	2	31	1.1	0.7
COC(=O)CCC(=O)Nc1cccc(C(=O)Nc2cccc(Cl)c2)c1	24	6	-1	35	0.8	0.7
COc1ccc(S(=O)(=O)NC(C(C)C)C(C)C)cc1OC	.	2	-3	.	.	.
Cc1ccc(-c2nnn(CC(=O)NCCc3ccc4c(c3)OCO4)n2)o1	60*	20	13	89*	0.4	0.1
N#Cc1nc(Cc2cccc3ccccc23)oc1NCc1ccc(F)cc1	52*	31*	-6	90*	0.5	0.1
Cc1nn(-c2ccccc2)c2c1C(c1ccccc1)C(C#N)=C(N)O2 (configuration not stated)	90*	2	-5	87*	0.1	0.1
CCOC(=O)CCn1c2nc(C)cc(C)c2c(=O)n1-c1ccccc1	56*	3	-2	7	0.4	0.9
O=C(CN1CCN(c2ccccn2)CC1)NC(=O)NC1CCCCC1	10	9	-10	44	0.9	0.6
COC(=O)c1cc(C(=O)c2ccc(Cl)cc2Cl)cn1C	58*	10	-2	14	0.4	0.9
